Assay outcomes: PubChem BioAssay, National Center for Advancing Translational Sciences (NCATS)
Vif-APOBEC3G blk = qHTS for Inhibitors of Vif-A3G Interactions: qHTS; Potency, µM (doses to about 46.1 µM), for inactives: top-dose activity, negative = active, hits mostly inhibitors; hit rate 0.076% among 410,000; HeLa A3G-eYFP + Vif (tagged APOBEC3G with the HIV-1 protein that degrades it), YFP fluorescence, overnight; further: potency means the concentration at half of the fitted maximal effect; on the % scale 0 is the no-effect control and ±100 the full control effect; nearly all actives have a fitted effect of over 60% in size
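HeLa cells stably expressing Vif and C-terminally eYFP-tagged A3G, seeded overnight at 37 deg C, then exposed to compound by pintool overnight at 37 deg C. Rise in yellow fluorescence (Ex 488/Em 500-530, Acumen) marks blocked Vif-driven A3G degradation.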
LDHA block = qHTS assay for inhibitors of human lactate dehydrogenase; activity change, % (values are at about 110 or 230 µM); hit rate 0.15% among 480,000; L-lactate dehydrogenase A chain (Homo sapiens), P00338; purified LDHA, NADH/diaphorase-resazurin fluorescence; stronger effect = lower value; AID 1347041, 2019; in the data active means activity change below about -30%; inconclusive means mostly about -25% to -30%;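 further: plate controls were DMSO wells for no effect and wells without enzyme for full effect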
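Resorufin fluorescence (ex540/em590), read at 0 and 20 min after diaphorase/resazurin addition, reports the NADH left after a 5 min room-temperature reaction of 2 nM human LDH5 with 0.06 mM NADH and 0.2 mM pyruvate.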
Tb PGK inh = qHTS Assay to Find Inhibitors of Phosphoglycerate Kinase; AID 602233, 2012; hit rate 0.043% among 380,000; Potency, µM (highest dose often 57.5 µM), for inactives: top-dose activity change, negative = inhibition, actives largely listed as inhibitors; PGK/GAPDH coupled, Kinase-Glo luminescence, 60 min; further: potency means the concentration at half of the fitted maximal effect; on the % scale 0 is the no-effect control and ±100 the full control effect; nearly all actives have a fitted effect of over 60% in size
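Recombinant glycosomal PGK reaction used 1,3-bisphosphoglycerate generated in-well by GAPDH (100nM final) in 100mM TEA pH 7.6, 5mM MgCl2, 0.01% Tween-20. After 60 minutes at room temperature, ATP was read by Kinase-Glo Plus luminescence end-point.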
mIDH1 inhibitor = qHTS for Inhibitors of mutant isocitrate dehydrogenase 1 (IDH1): qHTS | hit rate 0.093% among 390,000 | AID 602179, 2012 | IDH1-R132H enzyme, NADPH consumption, diaphorase/resazurin fluorescence | Potency, µM (top dose mostly 76.6 µM), for inactives: at the top dose activity change, negative = inhibition, most hits filed as inhibitors | Isocitrate dehydrogenase [NADP] cytoplasmic (Homo sapiens), O75874; further: potency means the concentration at half of the fitted maximal effect; on the % scale 0 is the no-effect control and ±100 the full control effect; nearly all actives have a fitted effect of over 65% in size
Target sequence (O75874 whole entry R132H, stated change not applied): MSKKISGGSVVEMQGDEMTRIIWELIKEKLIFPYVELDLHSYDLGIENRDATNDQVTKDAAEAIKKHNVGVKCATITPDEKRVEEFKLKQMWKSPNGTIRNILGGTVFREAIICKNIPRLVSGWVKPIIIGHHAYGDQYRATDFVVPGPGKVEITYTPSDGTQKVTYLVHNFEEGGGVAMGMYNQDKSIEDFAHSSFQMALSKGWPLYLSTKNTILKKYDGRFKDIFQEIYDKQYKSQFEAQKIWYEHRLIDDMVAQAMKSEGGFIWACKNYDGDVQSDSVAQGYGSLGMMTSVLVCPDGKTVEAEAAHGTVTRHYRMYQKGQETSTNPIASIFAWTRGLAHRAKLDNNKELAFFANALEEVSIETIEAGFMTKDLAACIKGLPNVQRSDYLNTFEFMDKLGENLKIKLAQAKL
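IDH1-R132H (0.5 ug/mL) preincubated 30 min with compound, then NADPH (0.016 mM) and alpha-KG (2 mM) added; 80 min at RT, pH 7.5. Remaining NADPH coupled via diaphorase/resazurin to fluorescence (540/590 nm); concentration-response curves normalized to no-enzyme control.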
Pin1 inhibitor = qHTS Assay to Find Inhibitors of Pin1 | hit rate 0.009% among 390,000 | Peptidyl-prolyl cis-trans isomerase NIMA-interacting 1 (Homo sapiens), Q13526 | Pin1 FP peptide displacement, HiFluor488, 10 min | Potency, µM (series often up to 115 µM), for the others: at the top dose activity, negative = inhibition, hits mostly inhibitors; active means well fitted inhibition curve with a large enough effect in the polarisation, with a control signal flat, not every such curve was filed as active; inconclusive means small, poorly fitted or top-dose-only effect, or effect the other way, or a change in a side signal; inactive means no such curve, though single readings can be large or run the other way; the % refers to the polarisation; further: potency means the concentration at half of the fitted maximal effect; on the % scale 0 is the no-effect control and ±100 the full control effect
Target sequence (Q13526 whole entry, looked up): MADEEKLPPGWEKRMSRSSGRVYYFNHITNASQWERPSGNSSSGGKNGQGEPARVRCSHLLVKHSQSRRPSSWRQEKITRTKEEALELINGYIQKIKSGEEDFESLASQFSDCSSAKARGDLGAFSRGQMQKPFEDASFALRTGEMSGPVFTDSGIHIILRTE
Vif-A3F inh = qHTS for Inhibitors of Vif-A3F Interactions: qHTS; HeLa A3F-eYFP + Vif (tagged APOBEC3F with the HIV-1 protein that degrades it), YFP fluorescence increase; Potency, µM (highest dose often 46.1 µM), without a hit: at the top dose activity, negative = active; hit rate 0.2% among 390,000; further: potency means the concentration at half of the fitted maximal effect; % of control where 0% means no effect; nearly all actives have a fitted effect of over 65% in size
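HeLa cells stably expressing A3F-eYFP plus Vif, plated and incubated overnight at 37 deg C, then exposed to compounds overnight at 37 deg C. Blocked degradation read as raised yellow fluorescence (Ex 488/Em 500-530).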
Resorufin autofl = qHTS for Inhibitors of mutant isocitrate dehydrogenase 1 (IDH1): Cherrypicks Autofluorescence Interference | shares compounds with mIDH1 inhibitor | Resorufin detection reagent fluorescence interference, cell-free | inhibition of signal, % at 51.2 µM | 750 tested, under 10 active;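 further: 0% = wells with normal resorufin and full inhibition = wells lacking resorufin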
WT IDH1 inh = qHTS for Inhibitors of mutant isocitrate dehydrogenase 1 (IDH1): Cherrypicks in WT IDH1; shares compounds with mIDH1 inhibitor; WT IDH1 enzyme, NADPH diaphorase/resazurin fluorescence; Potency, µM (doses to about 115 µM), for the others: at the top dose activity change, negative = inhibition, usual class: inhibitors; hit rate 9% among 750; AID 623995, 2012;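 further: potency means the concentration at half of the fitted maximal effect; 0% = full WT IDH1 enzyme control and full inhibition = no enzyme wells; nearly all actives have a fitted effect of over 55% in size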
Target sequence (O75874 whole entry, looked up): as the sequence (O75874 whole entry R132H, stated change not applied) above, with H132R counted along it
mIDH1 confirm = qHTS for Inhibitors of mutant isocitrate dehydrogenase 1 (IDH1): Confirmation of Cherrypicks; shares compounds with mIDH1 inhibitor; IDH1 R132H enzyme, NADPH diaphorase/resazurin fluorescence; Potency, µM (titrated, usually from 76.6 µM), for the others: at the top dose activity change, negative = inhibition, actives largely listed as inhibitors; hit rate 83% among 750; AID 624002, 2012; further: potency means the concentration at half of the fitted maximal effect; nearly all actives have a fitted effect of over 50% in size
Active calls of the source: *; i = inactive; u = inconclusive; x = not tested or not shown. This is a sample that favours compounds with a hit; in the whole collection about 0.49% have one here. Unless noted, the call rests on the fitted dose curve; in most records, active means well fitted curve in the direction sought with a large enough effect; inconclusive means small, poorly fitted or top-dose-only effect, or another doubt; inactive means no such curve, though single readings can be large; an effect the other way counts as inactive or inconclusive.

SMILES	Vif-APOBEC3G blk	LDHA block	Tb PGK inh	mIDH1 inhibitor	Pin1 inhibitor	Vif-A3F inh	Resorufin autofl	WT IDH1 inh	mIDH1 confirm
CCn1c2ccccc2c2cc(/C=N/n3cn[nH]c3=S)ccc21	1%	-12	-10%	1%	-2%	1%	x	x	x
Nc1c(C=C2C=CC(=O)C=C2)c(=O)nc2sc(CC(=O)N3CCCC3)nn12	-1%	-2	-7%	3%	-3%	5%	x	x	x
O=C(O)c1cccc(N/N=C/c2ccc(OC(F)(F)F)cc2)c1	-1%	0	-3%	-4%	-15%	0%	x	x	x
c1ccc(N2CCN(c3nc4ccccc4n4nnnc34)CC2)cc1	-16%	-3	-6%	-1%	u	u	x	x	x
N=c1c(S(=O)(=O)c2ccccc2)cc2c(=O)n3ccccc3nc2n1C1CCCC1	-7%	-4	10%	18µM*	8%	-13%	0	5%	7.1µM*
CCCC(=O)C1=C(c2ccc(C)cc2)N(C(=O)CCC)n2cnnc2S1	9%	-5	8%	40µM*	-1%	1%	-3	272%	40µM*
Cc1c(CCC(C)C)c(-n2ccnc2C)n2c(nc3ccccc32)c1C#N	2%	-1	7%	u	0%	-6%	-4	10%	u
CCOc1ccc(-c2cccc(NS(=O)(=O)c3cc(OC)ccc3OC)c2)nn1	x	7	x	x	x	x	x	x	x
CC1(C)Cc2c(c(N3CCOCC3)nc3sc4c(NN)ncnc4c23)CS1	-9%	-7	-5%	23µM*	14%	-19%	-5	u	14µM*
CC(=O)Oc1ccc2c(=O)c(Oc3ccccc3[N+](=O)[O-])coc2c1	-2%	-14	2%	u	-2%	1%	4	-13%	28µM*
C=CCn1cc(C(=O)NCc2ccco2)c(=O)c2cc(S(=O)(=O)N3CCCCCC3)ccc21	-1%	0	2%	u	10%	2%	2	13%	16µM*
O=C(O)Cn1c2ccccc2c2nc3ccccc3nc21	u	-4	i	-3%	x	8.9µM*	x	x	x
CCc1ccc(-c2cc(C(=O)N/N=C/c3ccccn3)[nH]n2)cc1	-7%	-5	-4%	1%	0%	8%	x	x	x
O=C(/C=C/c1cccs1)Nc1scc(-c2ccccc2)c1C(=O)O	-4%	-11	u	u	u	4%	-25	35µM*	35µM*
COc1ccc(-c2c(-c3ccsc3)oc(=O)c3cc(OC)c(OC)cc23)cn1	-2%	2	5%	28µM*	15%	4%	0	-3%	8.9µM*
CCC(c1nnnn1C1CCCCC1)N(Cc1ccco1)Cc1cc2ccc(OC)cc2[nH]c1=O (configuration not stated)	-1%	1	-3%	u	u	-2%	-5	4%	u
CN(CC(=O)N1CCN(c2oc(-c3ccco3)nc2C#N)CC1)Cc1ccc(C(F)(F)F)cc1	x	-5	x	x	x	x	x	x	x
COc1cc(SC#N)ccc1N=Cc1c(C)[nH]n(-c2ccc(C)cc2C)c1=O	-3%	1	-7%	41µM*	19%	0%	2	14%	16µM*
Cc1ccc(C2=Nc3ccc(Br)cc3C(c3ccncc3)=NN2)cc1	1%	0	-3%	15µM*	-3%	1%	8	4%	22µM*
CSc1ccc(/C=C/C(=O)c2ccccc2)cc1	x	4	x	x	x	x	x	x	x
CCCCn1c(CCC(=O)Nc2ccccc2C(C)(C)C)nc2c1c(=O)[nH]c(=O)n2CCC	x	-9	x	x	x	x	x	x	x
CCCOc1ccc(C2c3c(-c4ccccc4O)n[nH]c3C(=O)N2Cc2ccncc2)cc1OCC (configuration not stated)	-14%	-2	i	u	3%	-19%	-5	u	45µM*
Cc1ccc(C(=O)NNC(=O)c2cccc(N(C)C)c2)cc1F	x	3	x	x	x	x	x	x	x
CCc1cccc(C)c1NC(=O)c1cc(=O)c2cc(C)ccc2o1	x	10	x	x	x	x	x	x	x
CCOc1ccc(-c2cc3nc(C4CCN(C(=O)OC(C)(C)C)CC4)c(C(=O)O)cn3n2)cc1	-1%	-1	-3%	16µM*	0%	4%	4	79µM*	14µM*
Cc1c(OC(C(=O)O)c2ccccc2)ccc2c(-c3ccccc3)cc(=O)oc12 (configuration not stated)	-6%	-5	i	u	13%	-5%	6	-7%	13µM*
